Test systems include NCI-H23 lung; NCI-H226 lung; NCI-H322M lung; HOP-62 NSCLC; NCI-H460 lung; HOP-92 NSCLC; NCI-H522 lung; A549/ATCC NSCLC; 786-0 renal; COLO 205 colon.
Common to all, as to assay: NCI-60 one-dose screen, 48 h (100 = growth as untreated, 0 = no growth, -100 = all killed)
Holding throughout (conditions): 10 µM unless noted

Each structure is given as a SMILES string. About 83,000 compounds went through this panel and 20% of them were active in at least one assay; those are over-represented in the sample as a whole.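 Method: cells in 96-well plates; compound added at one concentration; 48 h incubation; percent growth measured; values under 10 scored active.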 A number with no mark means an inactive call. Calls of active or inactive are those of the source.

Regarding `O=C(CN1N=C(c2ccc(F)cc2)CCC1=O)Nc1nc2ccccc2s1`, the growth is -26.2% (active) in the experiment on NCI-H23 lung; 41.7% in the experiment on NCI-H226 lung; 95.1% with NCI-H322M lung; -23.7% (active) in the experiment on HOP-62 NSCLC; 51.3% in the experiment on NCI-H460 lung; -77.1% (active) in the experiment on HOP-92 NSCLC. Further, the growth in the experiment on NCI-H522 lung is -73.5% (active); with A549/ATCC NSCLC, -48.8% (active); with 786-0 renal, -90.2% (active); with COLO 205 colon it was 87.2%.

As to `CSc1nc(-c2ccc(F)cc2)c(C#N)c(N2CCOCC2)n1`, the growth with NCI-H23 lung is 101%; in the experiment with NCI-H226 lung, 80%; in the experiment on NCI-H322M lung, 92.6%; with HOP-62 NSCLC it was 97.3%; in the experiment on NCI-H460 lung it was 102%; with HOP-92 NSCLC, 73.9%. In addition, the growth is 90.1% with NCI-H522 lung, 88.6% in the experiment with A549/ATCC NSCLC, 93.7% in the experiment with 786-0 renal and 106% with COLO 205 colon.

For the compound `CN(C)CCCn1c2c(c3cc(-c4ccco4)ccc3c1=O)C(=O)c1ccccc1-2`, the growth with NCI-H23 lung was 71.8%; in the experiment on NCI-H226 lung, 77.2%; in the experiment on NCI-H322M lung it was 81.3%; with HOP-62 NSCLC, 59.2%; in the experiment with NCI-H460 lung, 46.3%; in the experiment with HOP-92 NSCLC, 71.6%. The growth in the experiment on NCI-H522 lung was 59.9%; in the experiment on A549/ATCC NSCLC, 67.7%; in the experiment with 786-0 renal, 69.2%; in the experiment with COLO 205 colon, 52.9%.

Consider `COc1ccc(Cc2nc(C#N)c(N3CCN(c4ccc(F)cc4)CC3)o2)cc1`, for which the growth was 86.3% in the experiment with NCI-H23 lung; 74.1% in the experiment with NCI-H226 lung; 99.5% with NCI-H322M lung; 95.8% in the experiment with HOP-62 NSCLC; 104% in the experiment with NCI-H460 lung; 88.2% in the experiment with HOP-92 NSCLC. The growth in the experiment on NCI-H522 lung was 73.6%; in the experiment on A549/ATCC NSCLC, 92.1%; in the experiment on 786-0 renal it was 91.1%; with COLO 205 colon it was 103%.

For the compound `O=C1CC23OC(C(O)c4ccccc4N12)C1C(c2ccccc2)=NOC13` (stereo not given), the growth was 66.7% with NCI-H23 lung; 82% with NCI-H226 lung; 79.7% in the experiment with NCI-H322M lung; 68.5% in the experiment with HOP-62 NSCLC; 76.5% in the experiment with NCI-H460 lung; 43.3% with HOP-92 NSCLC. The growth with NCI-H522 lung is 40.8%; in the experiment with A549/ATCC NSCLC it was 82.9%; in the experiment on 786-0 renal, 37.2%; with COLO 205 colon, 50.6%.

As for `O=C(/C(=C/c1ccc([N+](=O)[O-])cc1)SCc1ccc(Cl)cc1)c1ccc(F)cc1`, the growth in the experiment with NCI-H23 lung is 57%; in the experiment on NCI-H226 lung, 66.7%; with NCI-H322M lung it was 100%; in the experiment with HOP-62 NSCLC it was 68.7%; in the experiment on NCI-H460 lung, 83.1%; in the experiment with HOP-92 NSCLC it was 80.3%. The growth is -1.33% (active) in the experiment on NCI-H522 lung, 80.5% with A549/ATCC NSCLC, 76.9% with 786-0 renal and 48.3% with COLO 205 colon.

Consider `CN(C)CCCn1c2c(c3cc(-c4cccc(S(N)(=O)=O)c4)ccc3c1=O)C(=O)c1ccccc1-2`, for which the growth in the experiment with NCI-H23 lung is 57.4%; with NCI-H226 lung it was 77.8%; with NCI-H322M lung, 77.3%; with HOP-62 NSCLC, 53.1%; in the experiment on NCI-H460 lung it was 14.1%; in the experiment with HOP-92 NSCLC, 104%. Besides, the growth with NCI-H522 lung is 44.9%; with A549/ATCC NSCLC, 64.7%; in the experiment with 786-0 renal, 30.6%; in the experiment on COLO 205 colon, 59.1%.

Regarding `CCCCc1ccc(N=Nc2ccc(OCC[N+](C)(C)C)cc2)cc1`, the growth was 49.2% in the experiment with NCI-H23 lung; 51.9% with NCI-H226 lung; 73.8% in the experiment with NCI-H322M lung; 20% with HOP-62 NSCLC; 32.7% in the experiment on NCI-H460 lung; 25.8% in the experiment with HOP-92 NSCLC. The growth in the experiment on NCI-H522 lung was 34.4%; with A549/ATCC NSCLC, 33.2%; with 786-0 renal it was 71.4%; in the experiment on COLO 205 colon, -5.3% (active).

On to `[2H]c1cc2c(c([2H])c1F)/C(=C/c1[nH]c(C)c(C(=O)NCCN(CC)CC)c1C)C(=O)N2`, for which the growth in the experiment on NCI-H23 lung was 43.5%; in the experiment with NCI-H226 lung, 40.5%; in the experiment on NCI-H322M lung, 47.7%; with HOP-62 NSCLC, 28.9%; in the experiment on NCI-H460 lung, 47.5%; with HOP-92 NSCLC, 26.6%. Moreover, the growth in the experiment on NCI-H522 lung was 62.4%; in the experiment on A549/ATCC NSCLC it was 56.5%; in the experiment on 786-0 renal, 32.5%; in the experiment with COLO 205 colon, 38.3%.

On to `COC(=O)CCc1n(Cc2ccc3ccccc3c2)c2ccccc2[n+]1Cc1ccc2ccccc2c1`, for which the growth in the experiment on NCI-H23 lung is -7.39% (active); with NCI-H226 lung, 17.7%; in the experiment on NCI-H322M lung, 36.6%; with HOP-62 NSCLC, 19%; with NCI-H460 lung it was 6.29% (active); in the experiment with HOP-92 NSCLC it was -34.4% (active). The growth was -29.4% (active) in the experiment with NCI-H522 lung, 38.3% in the experiment on A549/ATCC NSCLC, 15.4% in the experiment on 786-0 renal and -57.3% (active) with COLO 205 colon.

In the case of `C=C1C(=O)O[C@H]2[C@H]1CCC(/C=N/c1ncc(Br)cc1N)=C\CC[C@@]1(C)O[C@@H]21`, the growth is 49.2% with NCI-H23 lung; 51.9% in the experiment with NCI-H226 lung; 85.3% with NCI-H322M lung; 67.3% with HOP-62 NSCLC; 58.3% in the experiment on NCI-H460 lung; -15.2% (active) with HOP-92 NSCLC. Moreover, the growth in the experiment on NCI-H522 lung is -51.7% (active); in the experiment on A549/ATCC NSCLC it was 57.4%; in the experiment on 786-0 renal, -13.9% (active); in the experiment with COLO 205 colon, -60% (active).

As for `CC(C)C1=C[C@@]23CC[C@H]4[C@](C)(COCCC#N)CCC[C@]4(C)[C@H]2C[C@@H]1[C@@H]1[C@H]3[C@@H](OCCC#N)CC[C@@H]1OCCC#N`, the growth is 35.7% in the experiment with NCI-H23 lung; 39.8% with NCI-H226 lung; 86.1% in the experiment on NCI-H322M lung; 65% with HOP-62 NSCLC; 30.3% with NCI-H460 lung; 53% in the experiment with HOP-92 NSCLC. Also, the growth with NCI-H522 lung is 25%; in the experiment with A549/ATCC NSCLC it was 27.6%; in the experiment on 786-0 renal, 54.3%; in the experiment with COLO 205 colon, 17.4%.

For the compound `Cc1c(Br)cccc1NC(=O)c1sc2nc3c(cc2c1N)CN(Cc1ccccc1)CC3`, the growth was 40.7% with NCI-H23 lung; 23.7% in the experiment with NCI-H226 lung; 41.2% in the experiment with NCI-H322M lung; -2.37% (active) with HOP-62 NSCLC; 6.71% (active) in the experiment with NCI-H460 lung; 30.2% with HOP-92 NSCLC. Besides, the growth in the experiment on NCI-H522 lung was -0.487% (active); in the experiment with A549/ATCC NSCLC it was 21.4%; in the experiment with 786-0 renal, 35.1%; in the experiment with COLO 205 colon, -4.67% (active).

These data come from PubChem BioAssay (NCI).
